# Screening data deposited in PubChem by Broad Institute.
# MITF inh – MITF inhibition. TRPM1 promoter luciferase, luminescence, 24 h. inhibition, % (test concentration not listed). 37,000 compounds, 0.28% hits; in the data active = inhibition above about 85%;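 also: human melanocyte line stably carrying TRPM1 promoter luciferase reporter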
# NOMO-1 viab – STK33 inhibitor candidate reducing NOMO-1 cell viability. 37,000 compounds, 7.5% hits. NOMO-1 AML viability, CellTiter-Glo luminescence, 72 h. inhibition, % (concentration not given with the values); in the data active = inhibition above about 80%
# Hedgehog inh – Sonic Hedgehog pathway inhibition; 22,000 compounds, 2.1% hits; inhibition, % (no concentration beside the values); AID 2313; Shh-LIGHT2 Gli-luciferase reporter, 30 h;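 active = mean inhibition across valid replicates above about 65%, limit read from the data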;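 also: pathway switched on by Shh-conditioned medium diluted 1 in 25 in low serum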
# Numbers without * were called inactive; ? = inconclusive; · = not tested or not shown. The list is not random: actives were taken first. Their share in the collection is about 7.8%.
SMILES,MITF inh,NOMO-1 viab,Hedgehog inh
C[C@H]1CN([C@@H](C)CO)C(=O)c2cccc(NC(=O)Nc3ccc4c(c3)OCO4)c2O[C@H]1CN(C)Cc1ccc(C(=O)O)cc1,-4.1,-4.2,-3.1
COC(=O)C1=COC(O[C@@H]2O[C@H](CO)[C@@H](O)[C@H](O)[C@H]2O)[C@H]2[C@@H]1[C@H](OC(=O)CCc1ccc(O)cc1)C[C@]2(C)O (some centres not stated),-15.2,1.8,-21.0
O=C(CSc1ncn[nH]1)Nc1ccc(I)cc1,-11.6,39.2,·
O=C(NC(=S)Nc1ccccc1Cl)c1cnn2c(C(F)(F)F)cc(C(F)(F)F)nc12,13.6,10.8,3.4
Cc1ccc(C)c(S(=O)(=O)NC(Cc2c[nH]c3ccccc23)C(=O)O)c1 (configuration not stated),-6.5,4.8,·
CC1=C(/C=C/C(C)=C/C=C/C(C)=C\C(=O)O)C(C)(C)CCC1,-117.9,71.1,82.4*
COc1ccc(N(CC(=O)Nc2cc(Cl)ccc2OC)S(C)(=O)=O)cc1,11.6,41.9,·
C[C@@H]1CCCCO[C@H](CN(C)Cc2ccc(C(F)(F)F)cc2)[C@@H](C)CN([C@H](C)CO)C(=O)c2cc(NS(=O)(=O)c3ccc(F)cc3)ccc2O1,23.8,100.4*,5.9
Nc1ncnc(Sc2nc3ccccc3s2)c1[N+](=O)[O-],28.3,113.6*,·
C[C@H](CO)N1C[C@H](C)[C@H](CN(C)S(=O)(=O)c2ccc(F)cc2)Oc2c(NS(=O)(=O)c3cccs3)cccc2C1=O,-1.5,-1.4,36.5
COc1ccc(Br)cc1CN1CCN(Cc2c[nH]c3ccccc23)CC1,6.5,27.6,·
C=C1C2=C(O[C@H](/C(C)=C/C(C)CC(C)CC)[C@@H](O)[C@@H]2O)C(=O)N1OC (some centres not stated),-2.4,107.2*,19.5
C[C@@H]1CN([C@H](C)CO)C(=O)Cc2cc(NC(=O)Nc3cccc4ccccc34)ccc2O[C@@H]1CN(C)Cc1ccccc1,14.7,87.6*,39.6
C[C@@H]1CN([C@@H](C)CO)C(=O)c2cccc(NC(=O)NC3CCCCC3)c2O[C@H]1CN(C)CC1CCCCC1,30.2,102.3*,5.3
C[C@@H]1CN([C@H](C)CO)C(=O)c2cc(NC(=O)CCN3CCOCC3)ccc2O[C@@H]1CN(C)C(=O)NC1CCCCC1,1.3,-7.7,·
C[C@@H]1CCCCO[C@@H](CN(C)S(=O)(=O)c2cccs2)[C@@H](C)CN([C@H](C)CO)C(=O)c2cc(NS(=O)(=O)c3ccc(Cl)cc3)ccc2O1,43.2,86.3*,-1.9
C[C@H](CO)N1C[C@H](C)[C@H](CN(C)C)Oc2ccc(N(C)C)cc2C1=O,-5.9,9.2,-26.9
C[C@@H]1CN([C@H](C)CO)C(=O)Cc2cc(NC(=O)CCC(F)(F)F)ccc2O[C@@H]1CN(C)S(=O)(=O)c1ccc(Cl)cc1,-1.3,16.6,-15.6
Cc1ccc(N(C(C)C(=O)O)S(C)(=O)=O)cc1C (configuration not stated),-7.6,21.6,·
CCOC(NC(=O)Nc1ccc(Br)cc1)(C(F)(F)F)C(F)(F)F,-0.9,108.5*,-30.1
C[C@@H]1CN([C@H](C)CO)C(=O)c2cccc(NC(=O)c3ccncc3)c2O[C@@H]1CN(C)S(=O)(=O)c1ccccc1,-47.9,25.5,-58.8
O=C(CSc1ncn(-c2ccccc2)n1)Nc1ccc([N+](=O)[O-])cc1,4.5,39.2,·
C[C@@H]1CN([C@H](C)CO)C(=O)Cc2cc(NS(=O)(=O)c3ccc(F)cc3)ccc2O[C@H]1CN(C)Cc1ccc(Cl)c(Cl)c1,11.7,101.6*,13.2
C[C@@H]1CN([C@@H](C)CO)C(=O)c2cccc(NS(=O)(=O)c3cn(C)cn3)c2O[C@@H]1CN(C)S(=O)(=O)c1cn(C)cn1,0.8,2.4,16.9
COc1ccc(CN(C)C[C@@H]2OCCCC[C@@H](C)Oc3ccc(NC(=O)c4ccncc4)cc3C(=O)N([C@H](C)CO)C[C@@H]2C)cc1,-10.0,3.5,11.2
SMILES,MITF inh,NOMO-1 viab,Hedgehog inh
C[C@H](CO)N1C[C@H](C)[C@H](CN(C)S(=O)(=O)c2cccs2)Oc2c(NC(=O)c3cnccn3)cccc2C1=O,-14.5,14.8,-100.5
COc1ccc(NC(=O)Nc2ccc3c(c2)CC(=O)N([C@H](C)CO)C[C@@H](C)[C@@H](CN(C)S(=O)(=O)c2ccc(Cl)cc2)O3)cc1,-1.0,3.5,-17.5
O=c1c(Cc2ccccc2)c(O)c2ccccc2n1-c1ccccc1,-15.2,-14.3,5.3
C[C@H](CO)N1C[C@H](C)[C@H](CN(C)C(=O)Nc2ccc(C(F)(F)F)cc2)Oc2ccc(NS(=O)(=O)c3cccs3)cc2C1=O,9.2,20.9,·
OCCNC(=S)Nc1ccccc1,-3.5,3.1,·
C[C@H]1CN([C@@H](C)CO)C(=O)c2cccc(NC(=O)Nc3ccc(C(F)(F)F)cc3)c2O[C@H]1CN(C)Cc1ccc(C(F)(F)F)cc1,30.3,113.8*,-36.8
CC(N=Cc1c(O)ccc2ccccc12)C12CC3CC(CC(C3)C1)C2 (configuration not stated),16.1,100.9*,?
C[C@H](CO)N1C[C@H](C)[C@H](CN(C)Cc2ccc(Cl)c(Cl)c2)Oc2ccc(NS(C)(=O)=O)cc2CC1=O,-8.2,4.1,5.2
C[C@@H]1CCCCO[C@@H](CN(C)C(=O)Nc2ccc(F)cc2)[C@@H](C)CN([C@H](C)CO)C(=O)c2cc(NS(=O)(=O)c3cn(C)cn3)ccc2O1,13.1,10.9,-8.0
Cc1oc2c(c1C(=O)NC1CCCC1)C(=O)c1ccccc1C2=O,69.7,140.2*,59.3
Cc1ccc(S(=O)(=O)Nc2ccc3c(c2)C(=O)N([C@H](C)CO)C[C@H](C)[C@@H](CN(C)S(=O)(=O)c2ccccc2)O3)cc1,-3.8,16.3,-10.8
C[C@H](CO)N1C[C@H](C)[C@@H](CN(C)CC2CCCCC2)Oc2ccc(NC(=O)Nc3ccc(C(F)(F)F)cc3)cc2C1=O,2.1,126.8*,52.3
C[C@H]1CN([C@@H](C)CO)C(=O)Cc2cc(NS(=O)(=O)c3cn(C)cn3)ccc2O[C@@H]1CN(C)S(=O)(=O)c1cn(C)cn1,-6.0,4.7,-13.3
COc1ccc(OC)c(N(CC(=O)N2CCC(C)CC2)S(C)(=O)=O)c1,1.0,-5.0,·
C[C@H](CO)N1C[C@H](C)[C@H](CN(C)Cc2ccc(C(=O)Nc3ccccc3N)cc2)Oc2c(NC(=O)Nc3ccc4c(c3)OCO4)cccc2C1=O,7.3,?,·
